# The panel holds about 83,000 compounds, 20% with a hit somewhere; the sample as a whole holds those more often.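 Method: cells in 96-well plates; compound added at one concentration; 48 h incubation; percent growth measured; values under 10 scored active.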 Values without a mark were called inactive. Calls of active or inactive are those of the source.
# Columns and labels:
# Experiment in all cases: NCI-60 one-dose screen, 48 h (100 = growth as untreated, 0 = no growth, -100 = all killed)
# Details in all cases: 10 µM unless noted
# SK-MEL-2 melanoma = system: SK-MEL-2 melanoma
# EKVX NSCLC = system: EKVX NSCLC
# SN12C renal = system: SN12C renal
# UO-31 renal = system: UO-31 renal
# TK-10 renal = system: TK-10 renal
# ACHN renal = system: ACHN renal
# CAKI-1 renal = system: CAKI-1 renal
# A498 renal = system: A498 renal
# CCRF-CEM leukemia = system: CCRF-CEM leukemia
# MOLT-4 leukemia = system: MOLT-4 leukemia
# SR leukemia = system: SR leukemia
# RPMI-8226 leukemia = system: RPMI-8226 leukemia
# OVCAR-8 ovarian = system: OVCAR-8 ovarian
# OVCAR-5 ovarian = system: OVCAR-5 ovarian
# OVCAR-4 ovarian = system: OVCAR-4 ovarian
# SK-OV-3 ovarian = system: SK-OV-3 ovarian
# IGROV1 ovarian = system: IGROV1 ovarian
# OVCAR-3 ovarian = system: OVCAR-3 ovarian
# HS 578T breast = system: HS 578T breast
# NCI/ADR-RES ovarian = system: NCI/ADR-RES ovarian
SMILES,growth (SK-MEL-2 melanoma) [%],growth (EKVX NSCLC),growth (SN12C renal) [%],growth (UO-31 renal),growth (TK-10 renal) [%],growth (ACHN renal),growth (CAKI-1 renal),growth (A498 renal),growth (CCRF-CEM leukemia),growth (MOLT-4 leukemia),growth (SR leukemia),growth (RPMI-8226 leukemia),growth (OVCAR-8 ovarian),growth (OVCAR-5 ovarian),growth (OVCAR-4 ovarian),growth (SK-OV-3 ovarian) [%],growth (IGROV1 ovarian) [%],growth (OVCAR-3 ovarian),growth (HS 578T breast),growth (NCI/ADR-RES ovarian) [%]
COc1ccc2c(c1)c(-c1nonc1-c1c[nH]c3ccc(Br)cc13)cn2C,46.9,31.6%,59.3,40.8%,58.2,43.7%,34.3%,27.4%,33.5%,17.6%,14.6%,45.5%,48.2%,55.3%,55.1%,58.4,52.7,41.1%,59.1%,34.9
CC(C)[C@@]12C[C@@H](OC(=O)COC(=O)c3ccccc3)[C@@](C)(O1)[C@@H]1CC[C@@H](C)[C@H]1[C@@H]2OC(=O)/C=C/c1ccccc1,103,81.8%,31,-78.1% (active),88.9,-13.4% (active),5.14% (active),-76.6% (active),87%,80.8%,78.6%,85.3%,31.7%,95.7%,87.2%,88.1,114,94.8%,-14.4% (active),25.2
CC(CN)[C@@H]1CC[C@]2(CO)CC[C@]3(C)[C@H](CC[C@@H]4[C@@]5(C)CCC(N)C(C)(C)[C@@H]5CC[C@]43C)[C@@H]12 (stereo not given in full),81.6,-44.7% (active),25.5,0.963% (active),57.7,17.7%,33.7%,92.2%,-32.1% (active),-35.1% (active),-46.4% (active),-38.2% (active),-78.4% (active),-51.4% (active),-38.9% (active),103,62.2,-84.2% (active),4.39% (active),53.6
CCn1cc(C(=O)N/N=C/c2ccc(Br)cc2)c(=O)c2cc(F)c(N3CCNC(C)C3)c(F)c21 (stereo not given),97.7,86.9%,52.2,68.4%,99.6,88.8%,68.5%,98%,29.7%,22%,4.35% (active),-14.8% (active),57.8%,94%,81.7%,109,71.3,52.9%,73%,83.3
O=C(c1ccc(Cl)cc1Cl)N1c2ccccc2Sc2ccccc21,88.7,75.7%,66.9,65.3%,73.3,60.7%,50.5%,68.9%,57.2%,26.4%,32.2%,55.3%,50.7%,71.4%,81.9%,69.1,60.9,58.9%,95.9%,60.9
Cc1[nH]c(/C=C/C(=O)c2ccc(C(F)(F)F)c(F)c2)c(C)c1C(=O)NCC(C)C,110,96.1%,97.9,92%,109,101%,94.8%,69%,101%,101%,85.6%,95.8%,89.4%,101%,101%,105,107,112%,97.9%,98.9
CCN(CC)CCOc1ccc(Nc2ncc3cc(-c4ccc(O)cc4)c(=O)n(C)c3n2)cc1,97.7,74%,39.9,10.5%,81.2,26%,26.4%,69.4%,-8.41% (active),5.99% (active),-20.5% (active),70.6%,55.7%,57.9%,110%,53,23.2,71.1%,33.5%,84

# Reference: PubChem BioAssay (NCI)
